Laboratory results as given in publication PMC7862700, “An all-to-all approach to the identification of sequence-specific readers for epigenetic DNA modifications on cytosine”.

Legend:
Test in all cases: DAPPL (digital affinity profiling via proximity ligation, sequencing); 10 mM Tris-HCl pH 7.5, 50 mM NaCl, 1 mM DTT, 4% glycerol, room temperature, 30 min; GST-TFs on glutathione beads, 16-mer random dsDNA library, 0.1% formaldehyde crosslink after washing; high values mean tight binding
[1] = target: T1, FLI1 (Homo sapiens, UniProt Q01543 1-452); conditions: protein: recombinant; tags: N-terminal GST; dsDNA, one strand shown
T1 sequence: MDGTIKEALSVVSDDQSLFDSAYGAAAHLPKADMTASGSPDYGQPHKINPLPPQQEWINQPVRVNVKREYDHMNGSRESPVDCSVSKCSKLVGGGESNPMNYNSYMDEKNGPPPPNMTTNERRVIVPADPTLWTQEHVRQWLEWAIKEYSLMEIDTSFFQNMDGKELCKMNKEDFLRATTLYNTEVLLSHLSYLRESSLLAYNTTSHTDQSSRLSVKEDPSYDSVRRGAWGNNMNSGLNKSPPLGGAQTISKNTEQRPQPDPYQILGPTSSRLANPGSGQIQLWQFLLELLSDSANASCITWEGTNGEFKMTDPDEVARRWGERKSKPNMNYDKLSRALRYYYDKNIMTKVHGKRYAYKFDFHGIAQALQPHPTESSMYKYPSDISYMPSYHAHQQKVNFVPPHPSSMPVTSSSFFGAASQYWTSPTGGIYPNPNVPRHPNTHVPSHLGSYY
In short: (§1)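 After expression in yeast as GST fusions, human transcription factors were bound to glutathione beads, DNA-barcoded and mixed with a tag-only sample. The pools were incubated with 200 nmole of a 16-mer random double-stranded DNA library in Tris/NaCl/DTT/glycerol buffer (30 min, room temperature), washed and crosslinked with 0.1% formaldehyde. Proximity ligation with BsaI/T4 ligase ran for 1 h at 37 °C, before PCR amplification and sequencing on an Illumina NextSeq500. Binding signal is a hexamer's read frequency for a factor divided by its frequency for the tag-only sample.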

[2] = target: T2, ELK1 (Homo sapiens, UniProt P19419 1-428); conditions: protein: recombinant; tags: N-terminal GST; dsDNA, one strand shown
T2 sequence: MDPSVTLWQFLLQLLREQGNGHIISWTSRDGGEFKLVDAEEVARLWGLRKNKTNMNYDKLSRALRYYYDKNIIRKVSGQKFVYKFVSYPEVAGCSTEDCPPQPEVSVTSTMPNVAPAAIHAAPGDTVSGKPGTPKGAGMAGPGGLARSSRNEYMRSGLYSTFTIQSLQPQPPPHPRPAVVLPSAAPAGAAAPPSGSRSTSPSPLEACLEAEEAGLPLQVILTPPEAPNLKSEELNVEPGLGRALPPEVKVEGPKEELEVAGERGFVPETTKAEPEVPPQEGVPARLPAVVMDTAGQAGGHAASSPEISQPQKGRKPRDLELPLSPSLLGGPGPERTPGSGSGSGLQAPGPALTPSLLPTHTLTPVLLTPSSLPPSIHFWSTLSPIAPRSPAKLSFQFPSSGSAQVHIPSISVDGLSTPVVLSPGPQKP
In short: as §1

[3] = target: T3, GABPA (Homo sapiens, UniProt Q06546 1-454); conditions: protein: recombinant; tags: N-terminal GST; dsDNA, one strand shown
T3 sequence: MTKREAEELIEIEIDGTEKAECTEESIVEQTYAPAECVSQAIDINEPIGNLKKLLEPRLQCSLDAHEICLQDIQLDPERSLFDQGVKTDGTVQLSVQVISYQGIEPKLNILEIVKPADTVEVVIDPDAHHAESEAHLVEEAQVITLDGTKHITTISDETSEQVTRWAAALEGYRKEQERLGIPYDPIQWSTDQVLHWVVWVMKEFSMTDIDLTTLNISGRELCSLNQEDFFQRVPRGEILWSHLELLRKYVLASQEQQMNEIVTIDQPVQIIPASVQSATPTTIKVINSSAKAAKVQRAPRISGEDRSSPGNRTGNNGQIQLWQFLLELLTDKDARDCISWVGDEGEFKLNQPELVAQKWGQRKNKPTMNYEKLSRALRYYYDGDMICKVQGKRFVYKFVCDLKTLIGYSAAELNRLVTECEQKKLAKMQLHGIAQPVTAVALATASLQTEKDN
In short: as §1

[4] = target: T4, ERG (Homo sapiens, UniProt P11308 1-479); conditions: protein: recombinant; tags: N-terminal GST; dsDNA, one strand shown
T4 sequence: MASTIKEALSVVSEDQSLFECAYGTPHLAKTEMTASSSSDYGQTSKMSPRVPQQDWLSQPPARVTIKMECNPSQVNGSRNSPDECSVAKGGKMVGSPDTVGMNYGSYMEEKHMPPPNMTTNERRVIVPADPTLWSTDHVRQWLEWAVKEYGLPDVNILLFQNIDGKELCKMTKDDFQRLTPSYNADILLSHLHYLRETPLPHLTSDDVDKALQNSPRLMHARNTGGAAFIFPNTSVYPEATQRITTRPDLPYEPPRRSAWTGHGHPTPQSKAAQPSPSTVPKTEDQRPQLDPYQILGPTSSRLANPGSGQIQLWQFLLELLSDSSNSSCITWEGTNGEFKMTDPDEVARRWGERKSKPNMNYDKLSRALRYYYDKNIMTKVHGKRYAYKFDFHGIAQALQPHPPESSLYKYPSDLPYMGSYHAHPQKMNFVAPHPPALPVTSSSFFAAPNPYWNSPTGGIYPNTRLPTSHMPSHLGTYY
In short: as §1

[5] = target: ELF1 (Homo sapiens, UniProt P32519 1-619); conditions: protein: recombinant; tags: N-terminal GST; dsDNA, one strand shown
In short: as §1

[6] = target: T5, EHF (Homo sapiens, UniProt Q9NZC4 1-300); conditions: protein: recombinant; tags: N-terminal GST; dsDNA, one strand shown
T5 sequence: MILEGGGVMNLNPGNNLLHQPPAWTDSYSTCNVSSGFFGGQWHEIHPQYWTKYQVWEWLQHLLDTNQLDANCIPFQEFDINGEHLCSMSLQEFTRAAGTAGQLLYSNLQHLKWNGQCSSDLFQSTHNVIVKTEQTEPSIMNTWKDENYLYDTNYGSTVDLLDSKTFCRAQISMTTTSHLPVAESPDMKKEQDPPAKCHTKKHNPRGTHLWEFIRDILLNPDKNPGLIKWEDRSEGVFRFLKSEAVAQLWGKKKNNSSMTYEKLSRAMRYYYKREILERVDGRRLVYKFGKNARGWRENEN
In short: as §1

[7] = target: SPI1 (Homo sapiens, UniProt P17947 1-270); conditions: protein: recombinant; tags: N-terminal GST; dsDNA, one strand shown
In short: as §1

[8] = target: SPIB (Homo sapiens, UniProt Q01892 1-262); conditions: protein: recombinant; tags: N-terminal GST; dsDNA, one strand shown
In short: as §1

[9] = target: T6, ELK3 (Homo sapiens, UniProt P41970 1-407); conditions: protein: recombinant; tags: N-terminal GST; dsDNA, one strand shown
T6 sequence: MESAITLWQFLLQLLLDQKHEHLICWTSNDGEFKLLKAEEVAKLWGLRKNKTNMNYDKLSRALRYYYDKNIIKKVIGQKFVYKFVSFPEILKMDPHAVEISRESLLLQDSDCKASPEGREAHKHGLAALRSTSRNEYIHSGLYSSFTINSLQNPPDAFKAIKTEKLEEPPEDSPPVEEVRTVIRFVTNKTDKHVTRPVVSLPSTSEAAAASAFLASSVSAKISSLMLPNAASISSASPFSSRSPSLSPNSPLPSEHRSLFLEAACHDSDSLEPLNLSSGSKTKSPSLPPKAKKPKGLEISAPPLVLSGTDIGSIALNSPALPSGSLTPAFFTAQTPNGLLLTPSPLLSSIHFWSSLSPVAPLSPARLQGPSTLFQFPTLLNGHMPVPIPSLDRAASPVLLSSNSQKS
In short: as §1

[10] = target: T7, FEV (Homo sapiens, UniProt Q99581 1-238); conditions: protein: recombinant; tags: N-terminal GST; dsDNA, one strand shown
T7 sequence: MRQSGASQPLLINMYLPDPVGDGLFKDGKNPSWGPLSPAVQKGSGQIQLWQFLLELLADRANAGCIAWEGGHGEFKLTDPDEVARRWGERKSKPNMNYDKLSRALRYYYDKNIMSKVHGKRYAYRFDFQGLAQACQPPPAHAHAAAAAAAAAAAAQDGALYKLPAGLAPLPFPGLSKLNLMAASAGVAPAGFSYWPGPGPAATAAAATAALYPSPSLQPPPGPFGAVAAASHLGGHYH
In short: as §1

[11] = target: ETV5 (Homo sapiens, UniProt P41161 1-510); conditions: protein: recombinant; tags: N-terminal GST; dsDNA, one strand shown
In short: as §1

[12] = target: HSF1 (Homo sapiens, UniProt Q00613 1-529); conditions: protein: recombinant; tags: N-terminal GST; chain copies: 3; dsDNA, one strand shown
In short: as §1

[13] = target: T8, SPIC (Homo sapiens, UniProt Q8N5J4 1-248); conditions: protein: recombinant; tags: N-terminal GST; dsDNA, one strand shown
T8 sequence: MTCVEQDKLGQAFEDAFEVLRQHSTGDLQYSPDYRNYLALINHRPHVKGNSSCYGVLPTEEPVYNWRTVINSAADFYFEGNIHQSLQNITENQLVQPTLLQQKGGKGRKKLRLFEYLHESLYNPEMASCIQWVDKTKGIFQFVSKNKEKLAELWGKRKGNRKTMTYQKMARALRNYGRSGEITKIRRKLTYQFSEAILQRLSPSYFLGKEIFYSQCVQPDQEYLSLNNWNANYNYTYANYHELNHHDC
In short: as §1

[14] = target: ELF4 (Homo sapiens, UniProt Q99607 1-663); conditions: protein: recombinant; tags: N-terminal GST; dsDNA, one strand shown
In short: as §1

[15] = target: T9, ELK4 (Homo sapiens, UniProt P28324-2 1-405); conditions: protein: recombinant; tags: N-terminal GST; dsDNA, one strand shown
T9 sequence: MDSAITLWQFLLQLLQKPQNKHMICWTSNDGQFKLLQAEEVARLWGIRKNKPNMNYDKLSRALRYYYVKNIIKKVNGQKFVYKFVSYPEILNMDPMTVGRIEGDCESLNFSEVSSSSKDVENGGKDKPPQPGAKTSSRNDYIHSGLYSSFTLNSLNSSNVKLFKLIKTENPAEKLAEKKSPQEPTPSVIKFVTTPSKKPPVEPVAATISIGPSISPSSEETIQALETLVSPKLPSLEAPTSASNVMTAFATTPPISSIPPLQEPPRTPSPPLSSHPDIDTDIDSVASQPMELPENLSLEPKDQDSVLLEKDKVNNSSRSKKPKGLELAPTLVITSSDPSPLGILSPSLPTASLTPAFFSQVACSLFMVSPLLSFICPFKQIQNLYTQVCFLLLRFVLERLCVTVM
In short: as §1

[16] = target: T10, ETV2 (Homo sapiens, UniProt O00321 1-342); conditions: protein: recombinant; tags: N-terminal GST; dsDNA, one strand shown
T10 sequence: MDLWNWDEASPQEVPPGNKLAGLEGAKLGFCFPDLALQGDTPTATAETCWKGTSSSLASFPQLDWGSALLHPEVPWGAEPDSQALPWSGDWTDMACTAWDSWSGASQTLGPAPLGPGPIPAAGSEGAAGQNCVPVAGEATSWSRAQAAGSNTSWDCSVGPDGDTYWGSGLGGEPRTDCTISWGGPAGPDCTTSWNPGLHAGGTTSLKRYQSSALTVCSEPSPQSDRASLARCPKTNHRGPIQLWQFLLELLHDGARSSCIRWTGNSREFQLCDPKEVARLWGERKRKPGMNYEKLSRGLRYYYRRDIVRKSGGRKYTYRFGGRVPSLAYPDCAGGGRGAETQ
In short: as §1

[17] = target: T11, ELF3 (Homo sapiens, UniProt P78545 1-371); conditions: protein: recombinant; tags: N-terminal GST; dsDNA, one strand shown
T11 sequence: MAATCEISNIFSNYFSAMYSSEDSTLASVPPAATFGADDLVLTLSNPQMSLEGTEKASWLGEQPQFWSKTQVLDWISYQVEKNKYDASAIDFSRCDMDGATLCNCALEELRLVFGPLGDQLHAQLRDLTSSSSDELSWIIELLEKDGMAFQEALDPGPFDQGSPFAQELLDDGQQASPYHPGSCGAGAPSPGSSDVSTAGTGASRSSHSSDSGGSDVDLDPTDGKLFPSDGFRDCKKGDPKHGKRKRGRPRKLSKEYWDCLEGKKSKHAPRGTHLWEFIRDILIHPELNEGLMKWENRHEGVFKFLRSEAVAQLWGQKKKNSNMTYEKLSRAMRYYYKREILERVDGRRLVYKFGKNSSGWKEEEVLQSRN
In short: as §1

[18] = target: CRX (Homo sapiens, UniProt O43186 1-299); conditions: protein: recombinant; tags: N-terminal GST; dsDNA, one strand shown
In short: as §1

[19] = target: ETV1 (Homo sapiens, UniProt P50549 1-477); conditions: protein: recombinant; tags: N-terminal GST; dsDNA, one strand shown
In short: as §1

Sequence of ETV1 (P50549 whole entry): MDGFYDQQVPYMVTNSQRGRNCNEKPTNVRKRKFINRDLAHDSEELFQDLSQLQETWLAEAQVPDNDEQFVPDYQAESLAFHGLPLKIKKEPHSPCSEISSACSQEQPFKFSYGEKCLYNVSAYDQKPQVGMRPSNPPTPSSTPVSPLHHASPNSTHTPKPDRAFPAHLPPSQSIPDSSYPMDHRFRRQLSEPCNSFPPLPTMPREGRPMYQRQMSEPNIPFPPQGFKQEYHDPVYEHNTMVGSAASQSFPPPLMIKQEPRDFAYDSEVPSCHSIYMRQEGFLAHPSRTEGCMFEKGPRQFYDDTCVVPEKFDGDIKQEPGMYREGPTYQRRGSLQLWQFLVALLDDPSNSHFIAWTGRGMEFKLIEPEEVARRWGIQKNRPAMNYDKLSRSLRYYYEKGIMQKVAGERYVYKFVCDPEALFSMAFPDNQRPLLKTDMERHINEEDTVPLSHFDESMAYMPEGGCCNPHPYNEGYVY
Sequence of ELF4 (Q99607 whole entry): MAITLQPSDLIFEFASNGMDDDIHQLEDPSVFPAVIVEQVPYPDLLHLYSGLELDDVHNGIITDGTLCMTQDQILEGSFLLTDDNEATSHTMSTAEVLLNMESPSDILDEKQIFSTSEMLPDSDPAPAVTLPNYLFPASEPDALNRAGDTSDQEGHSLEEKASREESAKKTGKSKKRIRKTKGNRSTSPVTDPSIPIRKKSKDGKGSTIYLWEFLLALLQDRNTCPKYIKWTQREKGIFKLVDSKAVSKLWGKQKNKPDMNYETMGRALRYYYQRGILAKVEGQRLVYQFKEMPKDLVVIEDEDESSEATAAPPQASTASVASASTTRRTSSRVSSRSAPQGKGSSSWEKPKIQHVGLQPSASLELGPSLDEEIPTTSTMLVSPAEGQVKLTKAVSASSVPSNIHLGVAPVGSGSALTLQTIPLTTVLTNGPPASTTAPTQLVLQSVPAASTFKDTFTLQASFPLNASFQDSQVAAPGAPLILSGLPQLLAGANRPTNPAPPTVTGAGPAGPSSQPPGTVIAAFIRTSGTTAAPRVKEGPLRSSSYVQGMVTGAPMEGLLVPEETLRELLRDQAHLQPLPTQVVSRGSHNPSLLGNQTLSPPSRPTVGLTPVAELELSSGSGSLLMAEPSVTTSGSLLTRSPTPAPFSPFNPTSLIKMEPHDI
Sequence of HSF1 (Q00613 whole entry): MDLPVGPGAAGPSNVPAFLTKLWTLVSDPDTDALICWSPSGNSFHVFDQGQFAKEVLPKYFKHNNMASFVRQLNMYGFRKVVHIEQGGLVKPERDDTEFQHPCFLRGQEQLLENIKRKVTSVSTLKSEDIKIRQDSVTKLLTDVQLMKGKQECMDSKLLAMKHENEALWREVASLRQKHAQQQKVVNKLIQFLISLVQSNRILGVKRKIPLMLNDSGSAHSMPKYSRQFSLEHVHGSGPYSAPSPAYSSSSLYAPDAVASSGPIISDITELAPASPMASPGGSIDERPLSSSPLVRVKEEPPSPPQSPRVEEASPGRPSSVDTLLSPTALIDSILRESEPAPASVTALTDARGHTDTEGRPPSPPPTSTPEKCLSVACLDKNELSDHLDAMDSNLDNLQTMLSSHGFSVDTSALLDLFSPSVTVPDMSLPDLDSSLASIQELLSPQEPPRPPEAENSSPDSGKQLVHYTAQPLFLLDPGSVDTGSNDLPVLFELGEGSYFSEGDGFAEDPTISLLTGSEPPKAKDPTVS
Sequence of CRX (O43186 whole entry): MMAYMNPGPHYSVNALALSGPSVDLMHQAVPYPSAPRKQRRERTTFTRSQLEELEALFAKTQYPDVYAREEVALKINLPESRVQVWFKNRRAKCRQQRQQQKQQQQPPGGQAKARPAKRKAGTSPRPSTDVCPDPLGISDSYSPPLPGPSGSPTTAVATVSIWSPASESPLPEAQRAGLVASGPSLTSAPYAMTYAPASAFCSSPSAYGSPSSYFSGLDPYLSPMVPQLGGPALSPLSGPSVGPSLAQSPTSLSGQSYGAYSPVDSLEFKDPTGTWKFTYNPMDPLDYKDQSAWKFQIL
Sequence of SPIB (Q01892 whole entry): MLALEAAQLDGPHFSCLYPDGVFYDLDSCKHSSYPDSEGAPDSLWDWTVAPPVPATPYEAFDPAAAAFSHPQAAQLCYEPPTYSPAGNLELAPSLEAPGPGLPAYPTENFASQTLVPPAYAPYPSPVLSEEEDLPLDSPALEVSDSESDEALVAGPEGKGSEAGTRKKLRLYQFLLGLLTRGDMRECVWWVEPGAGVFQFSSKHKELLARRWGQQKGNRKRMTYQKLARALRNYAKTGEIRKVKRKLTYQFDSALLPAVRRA
Sequence of ETV5 (P41161 whole entry): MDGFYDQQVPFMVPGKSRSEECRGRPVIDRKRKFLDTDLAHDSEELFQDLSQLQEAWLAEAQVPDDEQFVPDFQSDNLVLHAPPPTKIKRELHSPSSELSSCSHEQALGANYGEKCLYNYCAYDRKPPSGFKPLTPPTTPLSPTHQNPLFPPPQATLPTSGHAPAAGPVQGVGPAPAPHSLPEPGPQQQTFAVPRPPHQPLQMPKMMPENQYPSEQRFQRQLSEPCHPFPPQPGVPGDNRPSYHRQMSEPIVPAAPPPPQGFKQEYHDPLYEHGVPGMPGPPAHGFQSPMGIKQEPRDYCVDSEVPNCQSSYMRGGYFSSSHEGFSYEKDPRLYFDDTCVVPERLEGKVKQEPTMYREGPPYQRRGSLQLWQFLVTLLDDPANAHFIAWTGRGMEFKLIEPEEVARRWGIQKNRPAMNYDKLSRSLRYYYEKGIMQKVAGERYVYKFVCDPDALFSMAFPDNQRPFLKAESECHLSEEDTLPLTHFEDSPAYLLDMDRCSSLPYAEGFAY
Sequence of ELF1 (P32519 whole entry): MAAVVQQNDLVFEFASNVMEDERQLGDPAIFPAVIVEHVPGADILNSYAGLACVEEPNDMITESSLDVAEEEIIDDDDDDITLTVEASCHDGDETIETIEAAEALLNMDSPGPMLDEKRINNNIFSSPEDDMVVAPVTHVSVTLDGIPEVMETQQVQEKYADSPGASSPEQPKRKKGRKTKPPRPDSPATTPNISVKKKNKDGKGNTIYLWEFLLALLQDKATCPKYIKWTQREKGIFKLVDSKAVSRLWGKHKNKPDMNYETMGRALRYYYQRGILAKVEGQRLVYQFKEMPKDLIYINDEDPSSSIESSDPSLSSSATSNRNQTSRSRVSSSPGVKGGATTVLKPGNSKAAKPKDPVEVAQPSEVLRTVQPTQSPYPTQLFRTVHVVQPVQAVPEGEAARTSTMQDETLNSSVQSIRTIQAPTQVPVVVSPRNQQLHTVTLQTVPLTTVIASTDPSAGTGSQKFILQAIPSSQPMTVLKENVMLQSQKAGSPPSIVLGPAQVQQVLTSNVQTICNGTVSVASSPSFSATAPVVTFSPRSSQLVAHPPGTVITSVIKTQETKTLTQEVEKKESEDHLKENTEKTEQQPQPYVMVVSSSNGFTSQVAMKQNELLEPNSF

TAACAC
binding signal [1]: 1.26 fold enrichment (6-mer frequency, TF over GST control)
binding signal [2]: 1.2 fold enrichment (6-mer frequency, TF over GST control)
binding signal [3]: 1.24 fold enrichment (6-mer frequency, TF over GST control)
binding signal [4]: 1.19 fold enrichment (6-mer frequency, TF over GST control)
binding signal [5]: 1.23 fold enrichment (6-mer frequency, TF over GST control)
binding signal [6]: 1.21 fold enrichment (6-mer frequency, TF over GST control)
binding signal [7]: 1.18 fold enrichment (6-mer frequency, TF over GST control)
binding signal [8]: 1.25 fold enrichment (6-mer frequency, TF over GST control)
binding signal [9]: 1.15 fold enrichment (6-mer frequency, TF over GST control)
binding signal [10]: 1.24 fold enrichment (6-mer frequency, TF over GST control)
binding signal [11]: 1.23 fold enrichment (6-mer frequency, TF over GST control)
binding signal [12]: 1.2 fold enrichment (6-mer frequency, TF over GST control)
binding signal [13]: 1.39 fold enrichment (6-mer frequency, TF over GST control)
binding signal [14]: 1.26 fold enrichment (6-mer frequency, TF over GST control)
binding signal [15]: 1.32 fold enrichment (6-mer frequency, TF over GST control)
binding signal [16]: 1.15 fold enrichment (6-mer frequency, TF over GST control)
binding signal [17]: 1.16 fold enrichment (6-mer frequency, TF over GST control)
binding signal [18]: 1.56 fold enrichment (6-mer frequency, TF over GST control)
binding signal [19]: 1.19 fold enrichment (6-mer frequency, TF over GST control)
